PubChem BioAssay

Assay: splicing luciferase reporter signal modulators, primary screen, spliceosome inhibition project, cell-based, HEK293, splice +/- reporter (AID 1101);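 also: HEK293 cells carrying a splicing-competent luciferase reporter gene; test concentration not given here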
Details: luminescence, 24 h, higher = more signal, called active from +8 up or from −8 down

z-score, inactive:
CCOC(=O)C1=CCC(c2ccc(C)cc2)N(S(=O)(=O)c2ccc(C)cc2)C1 (centres undefined) -0.688
CN(C)CCCNC(=O)[C@@]1(c2ccc([N+](=O)[O-])cc2)CC(=O)N(C2CCCCC2)[C@@H]1c1ccc(CO)cc1 0.315
CC(=O)N1Cc2ccccc2C[C@@]2(COC(c3ccc(OCCCO)cc3)=N2)C1=O -1.66
COCCOC(=O)N1C(=O)[C@@]2(c3cc(C#CC4=CCCCC4)ccc31)[C@H](C(=O)Nc1nc3ccccc3s1)[C@H]1C(=O)O[C@H](c3ccccc3)[C@H](c3ccccc3)N1[C@@H]2c1ccc(OCCO)cc1 0.000305
C=CC[C@]1(C(=O)N2CCCCC2)N=C(c2ccc(OCCCO)cc2)O[C@H]1c1ccccc1 -0.0569
O=C1NCC(=O)N2[C@@H]1C[C@@H](C(=O)O)[C@H]2c1cccc(OCCO)c1 0.45
O=C1O[C@H](c2ccccc2)[C@H](c2ccccc2)N2[C@H]1[C@@H](C(=O)O)[C@]1(C(=O)Nc3ccc(C#CCCO)cc31)[C@H]2c1ccc(O)cc1 -0.765
C=CCOC(=O)[C@H]1[C@@H]2C(=O)O[C@@H](c3ccccc3)[C@@H](c3ccccc3)N2[C@@H](c2ccc(OCCOC(=O)[C@@H]3C[C@@H]4C(=O)N[C@@H](CCCCN(C)C)C(=O)N4[C@@H]3c3ccc(O)cc3)cc2)[C@]12C(=O)Nc1ccc(I)cc12 -0.433
CC(C)(C)OC(=O)CC[C@]12N=C(c3ccc(OCCCO)cc3)O[C@H]1c1ccccc1N(CCS(=O)(=O)c1ccccc1)C2=O 0.0112
